Hits are enriched below; roughly 2.5% of the tested compounds scored in any of these assays.
Ecoli rRNA inh: inhibits bacterial ribosomal RNA function over humanized ribosomes; AID 720706; 350,000 tested, 1.6% active; E. coli WT GFP vs humanized-ribosome RFP mutants, fluorescence, 24 h; stronger effect = lower value; DMSO median 0, no signal -100; GFP signal change (wild-type ribosome), % (test concentration not listed);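 active = significant combined selectivity score with lowered wild-type GFP, culture density cut under 30%, mutant RFP and density less affected; inactive = any of these conditions unmet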
MLL AF4-AF9 inh: inhibitors of human MLL-AF4/AF9 interaction. P42568. 350,000 tested, 0.47% active. inhibition, % at 10 µM. AlphaScreen, biotin-AF4 peptide binding to FLAG-AF9;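 active = every replicate reaching a set inhibition limit, whatever the replicate mean, cut at about 25% in these data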;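 note: 0% = plate neutral control median and 100% = total signal loss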
RAD52 anneal inh: inhibitors of human RAD52 DNA annealing; P43351; recombinant RAD52 DNA annealing, FRET fluorescence; inhibition, % at 18.7 µM; 360,000 tested, 0.46% active;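 active = every replicate showing at least 50% inhibition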
NSD2 inh: NSD2 (human) methyltransferase inhibition; O96028; NSD2 peptide methylation, AlphaScreen, 120 min; inhibition, % at 12.5 µM; 310,000 tested, 0.54% active; in the data active = inhibition above about 50%
Casp6 inh: blocks human caspase-6 cleavage activity; purified caspase-6, Z-VEID-R110 cleavage fluorescence; inhibition, % at 12.5 µM; 350,000 tested, 0.53% active; AID 686996;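 active = mean inhibition across replicates at least about 35%, with every replicate also reaching that limit, limit read from the data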;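 note: 0% = median of neutral control wells and 100% = no fluorescence left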
Alpha artifact: counter-screen for NSD2 inhibitors: AlphaScreen artifacts; AlphaScreen artifact counterscreen, preloaded methylated H4 peptide; shares compounds with NSD2 inh; AID 1053174; AC35, µM (highest dose often 10 µM), for inactives: at the top dose activity change, negative = signal loss; 1,500 tested, 9.4% active; call rule not given here
* marks the source's active call; other numbers are inactive results; i = inactive; x = no result given.

SMILES	Ecoli rRNA inh	MLL AF4-AF9 inh	RAD52 anneal inh	NSD2 inh	Casp6 inh	Alpha artifact
O=C(O)c1cc(-c2ccco2)nn1-c1ccc(Cl)cc1	22	2	-25	60*	50*	-5%
O=C1c2ccccc2C(=O)N1CCC(c1ccc(F)cc1)c1ccco1 (centres undefined)	x	x	x	119*	x	-2%
O=C1C=C(Nc2cccnc2)c2ccccc2C1=O	-16	-1	-14	99*	96*	0%
Fc1ccc(CSc2nc3ccccc3[nH]2)cc1	x	x	x	-3	x	x
C[C@@H]1CN([C@H](C)CO)S(=O)(=O)c2ccc(C3=CCCCC3)cc2O[C@@H]1CN(C)S(=O)(=O)c1ccc(F)cc1	4	1	9	x	-3	x
C[C@@H]1CN([C@H](C)CO)C(=O)c2cccc(NC(=O)C3CC3)c2O[C@H]1CN(C)C(=O)Nc1ccccc1	3	-4	-5	x	0	x
CC(C)NC(=O)N[C@H]1C=C[C@H](CC(=O)O)O[C@@H]1CO	-3	1	-2	x	0	x
CCC(=O)N1CC2(C1)CN(Cc1ccccc1Cl)[C@@H](CO)c1c2c2ccc(OC)cc2n1C	-3	1	-34	x	x	x
C[C@@H]1CN([C@H](C)CO)C(=O)c2cc(NC(=O)C3CCCCC3)ccc2O[C@@H](C)CCCCO[C@H]1CN(C)Cc1ccc2c(c1)OCO2	-2	-4	8	x	-2	x
O=C(c1ccccc1F)N(Cc1cccs1)C1CCS(=O)(=O)C1 (centres undefined)	8	-3	-20	85*	3	-2%
CCn1cnc2c1c(=O)n(CC(=O)O)c(=O)n2Cc1ccccc1	10	0	-5	113*	-3	-1%
O=C(Nc1cccnc1)c1ccc(COc2ccccc2Cl)o1	x	x	x	127*	x	-1%
CNC[C@H]1Oc2ccccc2C(=O)N(C)C[C@@H]1C	-1	x	x	x	x	x
CSC1=NSC2=NC(=O)/C(=C\c3coc4ccccc4c3=O)C(=N)N12	-2	-7	i	74*	7	1%
O=C(COC(=O)c1ccccc1Cc1ccccc1)NC1CCS(=O)(=O)C1 (centres undefined)	-4	-9	-1	-1	0	x
Cc1noc(C)c1S(=O)(=O)N(C)C[C@@H]1Oc2ccc(NS(=O)(=O)c3ccc(Cl)cc3)cc2CC(=O)N([C@@H](C)CO)C[C@H]1C	-3	10	20	x	x	x
C[C@H](NC(=O)C[C@@H]1C[C@H]2c3cc(N(C)C)ccc3O[C@H]2[C@H](CO)O1)c1ccccc1	3	5	-120	x	-1	x
CCCCc1nc2cc(C(=O)N3CCC(O)CC3)ccc2o1	14	-2	3	66*	0	-4%
COc1ccccc1-c1ccc([C@H]2[C@@H](CO)N[C@@H]2CNC(=O)C2CCC2)cc1	0	x	x	x	x	x
Cc1cccc(Nc2nnc(-c3ccc(N4CCOCC4)c([N+](=O)[O-])c3)c3ccccc23)c1	-32*	4	-8	53*	1	-10%
CC(=O)Nc1cccc(C(=O)OCC(=O)NC(=O)Cc2ccccc2)c1	3	-3	-6	-2	2	x
COc1ccccc1CN(Cc1cc2cc3c(cc2[nH]c1=O)OCCO3)Cc1nnnn1Cc1ccco1	x	x	x	60*	x	-6%
CCNc1ccccc(C(=O)/C=C/c2ccc3c(c2)OCO3)c1=O	x	x	x	66*	x	-5%
CCOC(=O)N1CCC(NC(=O)c2cc3c(-c4ccccc4F)nn(C)c3s2)CC1	8	1	-3	x	-1	x
CCOc1ccc2[nH]c(C)cc(=O)c2c1	6	-5	0	x	1	x
SMILES	Ecoli rRNA inh	MLL AF4-AF9 inh	RAD52 anneal inh	NSD2 inh	Casp6 inh	Alpha artifact
CC(C)c1nc2oc3c(NCC4CCCO4)ncnc3c2c2c1COC(C)(C)C2 (centres undefined)	x	x	x	54*	x	-3%
C(=N\N=C\c1ccccn1)/c1ccccn1	10	-4	-14	-6	-2	x
CC(=O)Nc1ccc(Nc2nc(-c3sc(NC(C)=O)nc3C)cs2)cc1	-9	5	-9	3	2	x
CCC(=O)Nc1ccc2c(c1)OC[C@H](C)N(C(C)=O)C[C@@H](C)[C@H](OC)CN(C)C2=O	2	-7	-7	x	0	x
CN(CC(=O)N1CCc2[nH]c3ccc(F)cc3c2C1)CC1OCCO1	x	x	x	-3	x	x
CN(C)/C=C1\C=C2C(=O)c3ccccc3N2C1=O	10	2	i	144*	-1	-3%
COc1cccc(/C(O)=C2\C(=O)C(=O)N(c3ccccn3)C2c2ccccc2OC)c1 (centres undefined)	x	x	x	-1	x	x
C[C@@H]1CN([C@H](C)CO)C(=O)c2c(c3ccccc3n2C)-c2ccccc2CO[C@H]1CN(C)Cc1cccnc1	-4	x	x	x	x	x
CCOc1ccc(N2CC(C(=O)NCCc3c[nH]c4ccc(OC)cc34)CC2=O)cc1 (centres undefined)	1	-10	-19	88*	0	-3%
Cc1ccc(NS(=O)(=O)c2ccc(-c3ccc(=O)[nH]n3)o2)cc1	-7	2	-2	-4	-4	x
O=C(Cc1ccc(Cl)cc1)Nc1ncc([N+](=O)[O-])s1	-48	-2	-15	3	0	x
CC(=O)Nc1ccc(NC2=C/C(=N/S(=O)(=O)c3cccs3)c3ccccc3C2=O)cc1	5	5	-4	83*	99*	-10%
OCC1CCCN(C(=S)Nc2ccc(OC(F)F)cc2)C1 (centres undefined)	-7	-15	-1	-3	-12	x
Cc1ccccc1-c1ocnc1C(=O)Nc1ccccc1NC(=O)c1ccccn1	-17	5	-8	74*	-1	1%
CCCNC(=O)N1[C@@H](CO)[C@H](c2ccccc2)[C@@H]1CNC(=O)c1ccccc1	-4	-1	0	x	0	x
Cc1ccnc(-n2c(CCN3C(=O)c4ccccc4C3=O)nc3ccccc3c2=O)c1	x	x	x	52*	x	-1%
CCCCn1c(Cn2nc(C(=O)O)c3ccccc3c2=O)nc2cc(S(N)(=O)=O)ccc21	3	-5	-54	102*	0	-3%
CCN(CC)CCCNC1=C(Cl)C(=O)c2ccccc2C1=O	-10	5	15	112*	38*	-5%
COCCNc1nc2cc(-c3ccsc3)sc2c(=O)n1C	5	-6	3	-1	2	x
COc1cc(OC)nc(NC2OC(=O)c3ccccc32)n1 (centres undefined)	x	x	x	104*	x	4%
O=C(O)c1ccc(-n2cccc2/C=N\NC(=O)c2cc3cc(Br)ccc3o2)cc1	19	-17	-11	58*	64*	-17%
O=C(O)c1ccc(Cl)c(S(=O)(=O)N(Cc2ccccc2)c2ccccc2)c1	-16	0	-24	1	8	x
